Assay results published in PubChem BioAssay (EPA / NIEHS).
The source made the active and inactive calls. Rule for the calls: active = hit-call score of the fitted dose curve at least 0.9, where 1 is the maximum; inactive = score below 0.9.

read-out: cysteine-aspartic acid protease (CASP8), CASP8 (gene 841); assay: LTEA_HepaRG_CASP8: Life Technologies and Expression Analysis (LTEA) Assay for cysteine-aspartic acid protease (CASP8) using HepaRG (AID 2283480); conditions: mRNA level, 48 h; actives raise or lower the signal
Method: LTEA_HepaRG is a cell based, multiplexed-readout assay that uses HepaRG, a human liver cell line, with measurements taken at 48 hours after chemical dosing on a 96-well plate.LTEA_HepaRG_CASP8 is one of 102 assay component(s) measured in the LTEA HepaRG cell culture assay. It is a marker of Cell proliferation, survival, death.Data from the assay component LTEA_HepaRG_CASP8 was analyzed into 1 endpoint. This assay endpoint, LTEA_HepaRG_CASP8, was analyzed with bidirectional fitting relative to DMSO as the negative control and baseline of activity. Using a type of inducible reporter, measures of mRNA induction for gain or loss-of-signal activity can be used to understand regulation of transcription factor activity. To generalize the intended target to other relatable targets, this assay endpoint is annotated to the protease intended target family, where the subfamily is cysteine protease.
A total of 1060 chemcials from the ToxCast library were tested in eight-point concentration-response experiments. Cell culture and cytotoxicity assays were conducted at Thermo Fisher Scientific's Custom Services facility (Madison, WI). A single lot of human HepaRG cells (Thermo Fisher Scientific, Frederick, MD) was used for the cell culture experiments. 96-well format collagen type I coated plates of human HepaRG cells were prepared using established methods. Briefly, cryopreserved HepaRG cells were thawed, plated at a density of approximately 100,000 cells/well in HepaRG Thaw, Plate, and General Purpose media (HPRG770, Thermo Fisher Scientific), and incubated for 48 hours. 0.5% DMSO was selected as vehicle control to balance the requisite need of DMSO in HepaRG cultures to maintain differentiation (for example, baseline metabolism, proportions of hepatocytes vs. cholangiocytes), while enabling further hepatic receptor pathway activation (for example, PXR and CAR) in response to chemical exposure. 48 hours after plating, the culture medium was replaced with HepaRG Serum-Free Incudtion Media. Cells were exposed to each test chemical in duplicate and maintained in CO2 incubators for another 48 hours. Chemical plates were thawed to room temperature and 200x concentrations of treatment groups were prepared. 8-point conentration-reponse curves were made with the highest exposure at 100 uM, followed by half-log dilutions, all in 0.5% DMSO. Each test plate contained variouse controls, induction positive controls (1mM phenobarbital), cytotoxicity positive controls ([…] aflatoxin B1), vehicle controls (0.5% DMSO), and total lysis controls (0.5% DMSO). Cell morphology images were taken using an Essen IncuCyte FLR automated microscope, with six 96-well plates imaged in about 24 minutes. Images were captured and exported and JPEG files. Spent culture media was transfered to black-well plates for the LDH assay, and remaining media was sorted at -80 C for later use. Cells were treated with RLT buffer and frozen until shipped for gene expression analysis. Total RNA was isolated from the cell suspension in 75 uL of Buffer RLT (Qiagen, Germantown, MD 20874) by Quintiles/Expression Analysis (Durham, NC) using a custom isolation procedure. Total RNA from each plate well was transferred to a preamplification plate. Fluidigm's 96.96 Dynamic ArrayTM (Fluidigm, Amsterdam, the Netherlands) technology was used for gene expression analyses by quantitative reverse transcription polymerase chain reaction (qRT-PCR, performed by Quintiles/Expression Analysis, Durham, NC)89. Standard TaqManTM Assays (Applied Biosystems/ThermoFisher Scientific, Foster City, CA) were used to assess the expression of 93 genes selected based on their selectivity and sensitivity to important hepatic receptors known to be modulated by environmental chemicals; importance in human hepatocyte functionality; and hepatotoxicity. […]

Row | Structure (SMILES) | AC50 | outcome
1 | Nc1c(Cl)cc([N+](=O)[O-])cc1Cl | 50 µM (active) | 
2 | Cc1ccn2nc(S(=O)(=O)Nc3c(F)cccc3F)nc2n1 |  | inactive
3 | COP(=O)(OC)OC(Br)C(Cl)(Cl)Br (stereo not given) |  | inactive
4 | CCOC(=O)CC(SP(=O)(OC)OC)C(=O)OCC (stereo not given) |  | inactive
5 | C#CCC1=C(C)C(OC(=O)C2C(C=C(C)C)C2(C)C)CC1=O (stereo not given) |  | inactive
6 | CCOP(=S)(OCC)Oc1ccc([N+](=O)[O-])cc1 |  | inactive
7 | CCCSP(=O)(OCC)Oc1ccc(Br)cc1Cl (stereo not given) |  | inactive
8 | CC(Oc1cccc(Cl)c1)C(=O)O (stereo not given) |  | inactive
9 | CCC(CC)Nc1c([N+](=O)[O-])cc(C)c(C)c1[N+](=O)[O-] |  | inactive
10 | CC1=NNC(=O)N(/N=C/c2cccnc2)C1 |  | inactive
11 | CN1COCN(Cc2cnc(Cl)s2)C1=N[N+](=O)[O-] |  | inactive
12 | CCOP(=S)(OCC)Oc1cc(C)nc(C(C)C)n1 |  | inactive
13 | C#CC(C)(C)NC(=O)c1cc(Cl)cc(Cl)c1 |  | inactive
14 | C=C(C)[C@H]1Cc2c(ccc3c2O[C@@H]2COc4cc(OC)c(OC)cc4[C@@H]2C3=O)O1 |  | inactive
15 | CSc1nc(NC(C)C)nc(NC(C)C)n1 |  | inactive
16 | CN(C)NC(=O)CCC(=O)O |  | inactive
17 | CN(C)[C@@H]1C(=O)C(C(N)=O)=C(O)[C@@]2(O)C(=O)C3=C(O)c4c(O)cccc4[C@@](C)(O)[C@H]3[C@H](O)[C@@H]12 |  | inactive
18 | Nc1nc(N)nc(NC2CC2)n1 |  | inactive
19 | CCOP(=O)(OCC)Oc1cc(C)nc(C(C)C)n1 |  | inactive
20 | COc1ccc(C(=CC(=O)N2CCOCC2)c2ccc(Cl)cc2)cc1OC |  | inactive

Row | Structure (SMILES) | AC50 | outcome
21 | CC[C@H](C)[C@H]1O[C@]2(C=C[C@@H]1C)C[C@@H]1C[C@@H](C/C=C(\C)[C@@H](O[C@H]3C[C@H](OC)[C@@H](O[C@H]4C[C@H](OC)[C@@H](NC)[C@H](C)O4)[C@H](C)O3)[C@@H](C)/C=C/C=C3\CO[C@@H]4[C@H](O)C(C)=C[C@@H](C(=O)O1)[C@]34O)O2 |  | inactive
22 | O=c1ccc(=O)[nH][nH]1 |  | inactive
23 | FC(F)C(F)(F)OCC(Cn1cncn1)c1ccc(Cl)cc1Cl (stereo not given) |  | inactive
24 | CCOP(=S)(OCC)SCCSCC |  | inactive
25 | CCCSP(=O)(OCC)SCCC |  | inactive
26 | CCCOCC(=Nc1ccc(Cl)cc1C(F)(F)F)n1ccnc1 |  | inactive
27 | CC1(C(=O)Nc2ccc(O)c(Cl)c2Cl)CCCCC1 |  | inactive
28 | CCCCSP(=O)(SCCCC)SCCCC |  | inactive
29 | CC(C1CC1)C(O)(Cn1cncn1)c1ccc(Cl)cc1 (stereo not given) |  | inactive
30 | CON=C(C(=O)OC)c1ccccc1CON=C(C)c1cccc(C(F)(F)F)c1 |  | inactive
31 | C[N+]1(C)CCCCC1 |  | inactive
32 | CC(C)=CC1C(C(=O)OCN2C(=O)C3=C(CCCC3)C2=O)C1(C)C (stereo not given) |  | inactive
33 | CCc1cccc(CC)c1N(COC)C(=O)CCl |  | inactive
34 | CC(=NC#N)N(C)Cc1ccc(Cl)nc1 |  | inactive
35 | CCCCOC(=O)[C@@H](C)Oc1ccc(Oc2ccc(C#N)cc2F)cc1 |  | inactive
36 | O=C(O)c1cc(Oc2ccc(C(F)(F)F)cc2Cl)ccc1[N+](=O)[O-] |  | inactive
37 | COP(=O)(OC)SCn1c(=O)oc2cc(Cl)cnc21 |  | inactive
38 | CCNc1nc(Cl)nc(NC(C)(C)C#N)n1 |  | inactive
39 | COc1cc(OC)nc(Sc2cccc(Cl)c2C(=O)O)n1 |  | inactive
40 | COc1cccc(C(=O)NN(C(=O)c2cc(C)cc(C)c2)C(C)(C)C)c1C |  | inactive
